# This is a sample that favours compounds with a hit; in the whole collection about 19% have one here.
# HT1080-NT tox: qHTS for induction of synthetic lethality in tumor cells producing 2HG: qHTS for the HT-1080-NT fibrosarcoma cell line; Potency, µM (top dose mostly 46.1 µM), for inactives: top-dose activity, negative = less viability, actives largely listed as cytotoxic; HT-1080-NT fibrosarcoma viability, CellTiter-Glo ATP luminescence, 48 h; 360,000 tested, 1.6% active;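 also: NT is the 2HG producing partner of a matched IDH1 knockdown line; 0% = DMSO-treated cells and -100% = media-only wells without cells; nearly all actives have a fitted effect of over 55% in size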
#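 Toxicity toward the 2HG-producing NT line was scored as %Activity, normalised to DMSO and no-cell wells, from CellTiter-Glo luminescence after 48 hours' treatment.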
# HT1080 IDH1KD tx: qHTS for induction of synthetic lethality in tumor cells producing 2HG: qHTS for the HT-1080-IDH1KD cell line; HT-1080 IDH1 knockdown viability, ATP luminescence, 48 h; AID 686971, 2013; 360,000 tested, 2% active; Potency, µM (highest dose often 46.1 µM), without a hit: at the highest dose activity, negative = toxicity, hits mostly cytotoxic;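 also: 0% = DMSO wells and -100% = cell-free medium wells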
#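 % activity derives from luminescence (CellTiter-Glo), normalised to DMSO and no-cell wells. HT-1080-IDH1KD cells, 750/well, had 48 h compound exposure at 37 °C.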
# KB-V1 cytotox: qHTS assay for MDR1-selective chemotherapeutics: Primary screen using the drug-selected MDR subline cells KB-V1; KB-V1 MDR cells viability, CellTiter-Glo, 72 h; Potency, µM (series often up to 46.1 µM), most hits filed as cytotoxic; 400,000 tested, 3.4% active; also: nearly all actives have a fitted effect of over 60% in size
#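 Cells of the MDR subline KB-V1 are plated, dosed with compound at multiple concentrations, and incubated 72 h at 37 degrees C; CellTiter-Glo is then added and luminescence read after 10 min.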
# TDP1 cell CPT: qHTS for Inhibitors of human tyrosyl-DNA phosphodiesterase 1 (TDP1): qHTS in cells in presence of CPT | 420,000 tested, 12% active | Potency, µM (titrated, usually from 46.2 µM), inactives show top-dose activity change, negative = growth inhibition, most hits filed as inhibitors | AID 686979, 2013 | chicken DT40 Tdp1-/-;hTDP1 cells + 20 nM CPT, ATP luminescence, 48 h; also: nearly all actives have a fitted effect of over 55% in size
#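 Chicken DT40 Tdp1-/- cells complemented with human TDP1, 400 cells/well, exposed to compounds plus 20 nM camptothecin for at least 48 h at 37 C; viability read as ATP content by CellTiter-Glo luminescence.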
# KB-3-1 tox: qHTS assay for MDR1-selective chemotherapeutics: Primary screen using the parental adenocarcinoma cell KB-3-1; KB-3-1 viability, CellTiter-Glo ATP luminescence, 72 h; Potency, µM (titrated, usually from 46.1 µM), usual class: cytotoxic; 400,000 tested, 1.4% active; also: nearly all actives have a fitted effect of over 60% in size
#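 KB-3-1 cells, DMEM (no phenol red) + 10% FBS; compound by pin transfer, 72 h, 37 °C. Readout: CellTiter-Glo luminescence after 10 min. Data normalized, curve-fitted.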
# TDP1 cell noCPT: qHTS for Inhibitors of human tyrosyl-DNA phosphodiesterase 1 (TDP1): qHTS in cells in absence of CPT; 420,000 tested, 15% active; DT40 Tdp1-/- hTDP1 cells, no CPT, ATP luminescence, 48 h; Potency, µM (top dose mostly 46.2 µM), for inactives: top-dose activity change, negative = growth inhibition, hits mostly inhibitors; also: nearly all actives have a fitted effect of over 55% in size
#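 Cells were dispensed at 400 per well, compounds added by pin tool, plates incubated ≥48 hr at 37 °C, then CellTiter-Glo added for 30 min at room temperature before luminescence reading. Line: DT40 Tdp1-/- complemented with hTDP1; camptothecin omitted.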
# The depositor's hits bear a star; i = inactive; ? = inconclusive; . = no result shown. Calls follow the shape of the dose curve; as a rule, active = well fitted curve in the direction sought with a large enough effect; inconclusive = small, poorly fitted or top-dose-only effect, or another doubt; inactive = no such curve, though single readings can be large; an effect the other way counts as inactive or inconclusive. Unless noted, % is scaled to controls: 0 for no effect and ±100 for the full control effect; potency is read from the fitted curve at half-maximal effect.
SMILES,HT1080-NT tox,HT1080 IDH1KD tx,KB-V1 cytotox,TDP1 cell CPT,KB-3-1 tox,TDP1 cell noCPT
O=C(COc1cccc2c1CCN(Cc1ccccc1F)C2=O)N1CCCCC1,-27.3%,?,?,?,i,20.6µM*
N#Cc1cccnc1N1CCN(C(=O)c2ccco2)CC1,28.2%,25.6%,i,-14.2%,i,-15.2%
Cc1nc(C(=O)NNC(=O)c2ccc(Cl)cc2)cs1,-35.3%,?,i,16.4µM*,?,11.6µM*
Cc1ccccc1NC(=S)N1CCN(Cc2ccc3c(c2)OCO3)CC1,6.0%,1.2%,?,2.0%,i,?
Cc1onc(-c2ccccc2)c1NC(=O)Nc1c(-c2ccccc2)noc1C,0.9%,-0.1%,i,4.3%,i,-23.6%
CCOC(=O)C1CCCN(C(=O)c2cc(S(=O)(=O)N3CCCCC3)ccc2Cl)C1 (stereo unspecified),-13.2%,-2.2%,i,20.6µM*,i,20.6µM*
COC(=O)c1c(C)oc2ccc(N(C(=O)c3ccncc3)S(=O)(=O)c3ccccc3)cc12,-29.3%,-28.3%,i,?,?,23.1µM*
CCOC(=O)N1CCN(C(=O)c2ccc(-n3c(C)ccc3C)cc2)CC1,-9.0%,-11.6%,i,?,i,14.6µM*
COc1ccc(CC(=O)OCC(=O)N(C)C2CCS(=O)(=O)C2)cc1OC (stereo unspecified),-4.6%,-4.9%,i,3.5%,i,-0.1%
Cc1nc(S(=O)(=O)N(C)c2ccccc2)c(C#N)c(C)c1Cl,?,?,i,23.1µM*,?,23.1µM*
Cc1c[nH]c2cccc(OCC(O)CNC(C)(C)C)c12 (stereo unspecified),14.2%,2.8%,i,5.0%,i,-6.5%
CCc1c(C)nc2ncnn2c1N1CCC(C(=O)NCc2cccc(OC)c2)CC1,4.7%,?,23.1µM*,?,?,?
Cn1ccc2c(N3CCCCC3)cc3c(c21)C1CCC3C1 (stereo unspecified),-7.1%,0.9%,i,?,i,?
COC(=O)c1ccc(OC)c(CSc2nnc(COc3ccccc3)o2)c1,-2.4%,?,20.6µM*,?,i,?
CC1=CC2=NC(=O)/C(=C\c3cc(C)n(-c4cccc(Cl)c4)c3C)C(=N)N2O1,6.4%,4.2%,i,?,i,9.2µM*
Cc1ccc(S(=O)(=O)N2CCCCC2)cc1NC(=O)CCc1nc2ccccc2c(=O)[nH]1,-5.9%,-0.7%,?,?,i,?
Cc1ccc(-n2nc3c(N4CCCC(C(=O)NCc5ccccc5C)C4)nnc(C)c3c2C)cc1 (stereo unspecified),.,.,.,14.6µM*,.,14.6µM*
Cc1ccc(NC(=O)CC2SC(=O)NC2=O)cc1 (stereo unspecified),10.2%,6.2%,?,2.59µM*,i,5.8µM*
COc1ccc(OC)c(-c2cc(C(=O)NCCc3ccccc3)c3c(-c4ccc(C)cc4)[nH]nc3n2)c1,.,.,i,23.1µM*,i,13µM*
COc1cccc(NC(=O)N(C2CCCCC2)C(C)c2cccs2)c1 (stereo unspecified),?,2.7%,i,10µM*,?,12.6µM*
CCOC(=O)c1ccccc1NC(=O)COC(=O)c1ccc(OCC(=O)N2CCOCC2)c(OCC)c1,0.5%,16.1%,2.59µM*,?,i,?
CC(C)C(c1nnnn1C(C)(C)C)N1CCC(Cc2ccccc2)CC1 (stereo unspecified),-0.5%,-10.2%,?,?,i,?
O=C1NC(=O)C2(CCCCCCC2)N1,2.6%,2.5%,i,-0.4%,i,-1.5%
COc1ccc(NC(=O)CCS(=O)(=O)c2cc3c4c(c2)CCN4C(=O)CC3)cc1OC,.,.,i,-15.7%,i,-4.0%
O=C(Nc1cccc(Cl)c1Cl)c1ccc2c(c1)N(Cc1cccc(Cl)c1)C(=O)c1ccccc1S2(=O)=O,.,.,i,.,i,.
SMILES,HT1080-NT tox,HT1080 IDH1KD tx,KB-V1 cytotox,TDP1 cell CPT,KB-3-1 tox,TDP1 cell noCPT
CC(=O)NNC(=S)Nc1cc(S(=O)(=O)N(C)C)ccc1C,20.4%,17.1%,i,-2.0%,i,?
O=C(CCN1C(=O)/C(=C/c2ccccc2)SC1=S)Nc1ccccn1,-4.6%,-6.0%,i,-14.2%,i,-12.9%
Cc1ccc(OCC(=O)NCC2(N(C)C)CCCCC2)cc1C,.,.,i,-5.0%,i,-5.5%
COc1ccc(C)cc1S(=O)(=O)N1CCCC(N2CCN(c3ccccc3)CC2)C1 (stereo unspecified),-11.7%,-15.3%,i,?,i,20.6µM*
Cc1cccc(C)c1OCC(=O)Nc1cccc(S(=O)(=O)N2CCCC2)c1,1.1%,0.0%,?,?,i,13µM*
COc1cccc(CNC(=O)C2CCN(S(=O)(=O)N3CCCC3)CC2)c1,0.7%,1.6%,i,-7.7%,i,-15.1%
CC(C)n1ncc2c(C(=O)N3CCN(Cc4ccc(Cl)s4)CC3)cc(C3CC3)nc21,2.6%,-11.9%,8.2µM*,?,?,?
COc1ccc(-c2nc3c4ccccc4ccn3c2Cc2cccc(F)c2)cc1OC,23.1µM*,?,i,?,i,?
COc1ccc(CCN(CC(=O)NC(C)(C)C)C(=O)Cn2nnc(-c3ccc(C)o3)n2)cc1OC,-5.8%,8.2%,i,5.1%,i,-2.7%
COc1cc2nc3n(c(=O)c2cc1OC)-c1cc2ccccc2cc1C(=O)NC3Cc1ccccc1 (stereo unspecified),-18.6%,-22.9%,i,?,i,16.4µM*
Cc1ccc(-n2ncc3c(NCc4ccccc4)ncnc32)cc1Cl,.,.,i,?,i,?
